# Test results reported in PubChem BioAssay (NCATS).
# Where “and” joins values, the source holds several entries; their conditions need not be identical. Identical values can stand only once. Inconclusive results are not listed. Calls of active or inactive are those of the source. Unless noted, the rule behind the calls is not given here. Starred links: 1 amine or outer side, 2 acyl side, 3 side chain; linkers in the order of their positions; H or OH if unused. Positions of bridges follow the written chain, without caps; N, C: chain ends. Non-standard residues stand in square brackets, D forms with d. Residues, ends and D or L forms follow the SMILES beside them. ξ: configuration not given here. *: point of attachment. ΔAla(3-NHCONH2) = NC(=O)NC=C(N)C(=O)O; X1 = NC1=NCCC(C(N[*:1])C(=O)[*:2])N1; ξβ3hOrn = NCCCC(N)CC(=O)*; Dap = NC[CH](N)C(=O)O
# Legend:
# [1] = qHTS assay for small molecule agonists of the antioxidant response element (ARE) signaling pathway measured by Nrf2-dependant transcriptional activity - cell viability counter screen (AID 720653; active = well fitted curve in the direction sought with a large enough effect in the repeat runs; an effect the other way counts as inactive or inconclusive; note: % is set by controls: 0 for no effect and ±100 for the full control effect); details: ARE-bla HepG2 viability, CellTiter-Glo ATP luminescence, 16 h; max response: stronger effect = lower value
# How it was run: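 ARE-bla HepG2 cells treated with compounds for 16 h at 37C; this counter screen measures viability as intracellular ATP by CellTiter-Glo luminescence after 30 min at room temperature.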
# [2] = qHTS Assay for Identifying Gametocytocidal Compounds (AID 743244; active = well fitted curve in the direction sought with a large enough effect; an effect the other way counts as inactive or inconclusive; note: potency is the fitted concentration of half-maximal effect;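 for max response: % is set by controls: 0 for no effect and ±100 for the full control effect; actives lower the fluorescent signal which means gametocytes are killed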); details: P. falciparum 3D7 stage III-V gametocytes, alamarBlue, 72 h; max response: stronger effect = lower value
# How it was run: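 A resazurin-based viability read-out was applied to mature P. falciparum gametocytes: 72 h compound treatment, then 24 h dye incubation, with falling fluorescence signalling gametocytocidal effect.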
# [3] = qHTS assay for cell viability of HEK293 cells (AID 743288; active = well fitted curve in the direction sought with a large enough effect; an effect the other way counts as inactive or inconclusive; note: nearly all actives have a fitted effect of over 50% in size; note: potency is the fitted concentration of half-maximal effect; for max response: % is set by controls: 0 for no effect and ±100 for the full control effect); details: ATP luminescence (CellTiter-Glo), 18 h; max response: stronger effect = lower value
# How it was run: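 HEK293, 18 h, 37 C, ATP luminescence. Cells at 2,000/well were allowed at least 5 h to settle before dosing; CellTiter-Glo developed 30 min at RT.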
# [4] = qHTS assay for cell viability of the p53RE-bla HCT-116 cell line (AID 743292; active = well fitted curve in the direction sought with a large enough effect; an effect the other way counts as inactive or inconclusive; note: nearly all actives have a fitted effect of over 55% in size; note: potency is the fitted concentration of half-maximal effect)
# How it was run: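 Readout: CellTiter-Glo luminescence after 30 min RT. Treatment: compounds in DMSO, 16 h, 37 C. Cells: CellSensor p53RE-bla HCT-116, 4,000/well, preincubated 5 h.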
# [5] = qHTS profiling of the MIPE4 collection as inhibitors of Plasmodium falciparum (3D7) proliferation (AID 743344);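 note: scaled between DMSO vehicle wells and 0.29 µM artemisinin as full inhibition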; details: P. falciparum 3D7 in erythrocytes, SYBR Green DNA fluorescence, 72 h
# How it was run: (§1)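 Parasite DNA was quantified by SYBR Green I fluorescence (ex 485, em 535 nm) after overnight lysis in saponin/Triton buffer at room temperature. Cultures at 0.3% parasitemia and 2.5% hematocrit were first exposed to compound for 72 h at 37 C; signals were normalised to artemisinin (0.29 uM) and vehicle wells.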
# [6] = qHTS profiling of the MIPE4 collection as inhibitors of Plasmodium falciparum (DD2) proliferation (AID 743345); details: P. falciparum Dd2 in erythrocytes, SYBR Green DNA, 72 h
# How it was run: as §1
# [7] = qHTS profiling of the MIPE4 collection as inhibitors of Plasmodium falciparum (DD2) proliferation (Rep 2) (AID 743346); details: P. falciparum Dd2 in erythrocytes, SYBR Green DNA, 72 h
# How it was run: as §1
# [8] = qHTS profiling of the MIPE4 collection as inhibitors of Plasmodium falciparum (HB3) proliferation (AID 743347);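 note: plate controls were DMSO vehicle wells for no effect and artemisinin wells for full effect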; details: P. falciparum HB3 in erythrocytes, SYBR Green DNA, 72 h
# How it was run: as §1
# [9] = qHTS profiling for inhibitors of Plasmodium falciparum (3D7) proliferation (AID 743322);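 note: infected erythrocytes exposed to compound for 72 h before lysis; 100% = DMSO vehicle wells and 0% = 0.29 µM artemisinin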; details: P. falciparum 3D7 proliferation; at 28.7 µM (top of the series)
# How it was run: as §1
# [10] = qHTS profiling for inhibitors of Plasmodium falciparum (DD2) proliferation (AID 743323); details: lower = more inhibition; at 28.7 µM (top of the series)
# How it was run: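 P. falciparum Dd2-infected erythrocytes (0.3% parasitemia, 2.5% hematocrit) exposed 72 h at 37 C, 5% CO2. Lysis with SYBR Green, overnight at room temperature, fluorescence 485/535 nm; normalized to 0.29 uM artemisinin and DMSO.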
# [11] = qHTS profiling for inhibitors of Plasmodium falciparum (HB3) proliferation (AID 743324; active = well fitted curve in the direction sought with a large enough effect; an effect the other way counts as inactive or inconclusive;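 note: 100% = DMSO vehicle wells and 0% = artemisinin-treated control wells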); details: Plasmodium falciparum HB3 blood-stage proliferation; at 28.7 µM (top of the series)
# How it was run: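 SYBR Green fluorescence (485 ex/535 em) of lysed cultures, incubated overnight at room temperature in the dark, quantifies parasite DNA. Infected erythrocytes at 0.3% parasitemia and 2.5% hematocrit were exposed 72 h; values normalized to DMSO and 0.29 uM artemisinin controls.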
# [12] = at 28.5 µM (top of the series) unless noted
# [13] = at 0.217 µM (top of the series)
structure (smiles),measurement,setting,value
N[C@@H](Cc1ccc(N(CCCl)CCCl)cc1)C(=O)O,max response,[1],-3.2% (inactive) and -6.56% (inactive)
same,max response,[2],7.49% (inactive)
same,Potency,[3],50.1 µM (active)
same,Potency,[4],inactive
same,"parasite growth, % of DMSO control",[5]; [12],47.5%
same,"parasite growth remaining, % of DMSO control (lower = more inhibition)",[6]; [12],21.4%
same,"parasite growth, % of control (lower = inhibition)",[7]; [12],31.9%
same,"growth, % of control",[8]; [12],57.1%
C[C@]12CC[C@H]3[C@@H](CCC4=CC(=O)CC[C@@H]43)[C@@H]1CC[C@@H]2OC(=O)CCc1ccccc1,max response,[2],0.188% (inactive)
C[C@]12C/C(=C/O)C(=O)C[C@@H]1CC[C@@H]1[C@@H]2CC[C@@]2(C)[C@H]1CC[C@]2(C)O,max response,[1],3.17% (inactive) and 10.2% (inactive)
same,max response,[2],18.9% (inactive)
same,max response,[3],-10.8% (inactive) and -7.35% (inactive)
same,Potency,[4],50.1 µM (active)
CCN(C(C)=O)c1cccc(-c2ccnc3c(C#N)cnn23)c1,max response,[2],4.87% (inactive)
NP(N)(=O)NC(=O)c1ccc(F)cc1,max response,[2],-2.45% (inactive)
CCN(CC)CCOC(=O)C(O)(c1ccccc1)c1ccccc1,max response,[2],-7.9% (inactive)
CC(=O)Oc1ccccc1C(=O)Nc1ncc([N+](=O)[O-])s1,max response,[2],33.5% (inactive)
CC(=O)Nc1cc([As](=O)(O)O)ccc1O,max response,[2],0.387% (inactive)
CC1NCCOC1c1ccccc1 (stereo not given),max response,[2],1.41% (inactive)
CCN(CC)C(=O)N[C@@H]1C=C2c3cccc4[nH]cc(c34)C[C@@H]2N(C)C1,Potency,[2],20 µM (active)
CN(C)CCc1ccc(O)cc1,max response,[2],-0.843% (inactive)
same,"parasite growth, % of DMSO control",[5]; [12],103%
same,"parasite growth remaining, % of DMSO control (lower = more inhibition)",[6]; [12],95.5%
same,"parasite growth, % of control (lower = inhibition)",[7]; [12],111%
same,"growth, % of control",[8]; [12],104%
CC1Cc2ccccc2N1NC(=O)c1ccc(Cl)c(S(N)(=O)=O)c1 (stereo not given),"parasite growth, % of DMSO control",[5]; [12],83.7%
same,"parasite growth remaining, % of DMSO control (lower = more inhibition)",[6]; [12],34.3%
same,"parasite growth, % of control (lower = inhibition)",[7]; [12],84.2%
C=CCN1CC[C@]23c4c5ccc(O)c4O[C@H]2C(=O)CC[C@@]3(O)[C@H]1C5,max response,[2],6.99% (inactive) and 10.2% (inactive)
NCCCC(N)CC(=O)NCC1NC(=O)C(CO)NC(=O)C(N)CNC(=O)C(C2CCN=C(N)N2)NC(=O)C(=CNC(N)=O)NC1=O (stereo not drawn) (H-[Dap]S[Dap](ξβ3hOrn)[ΔAla(3-NHCONH2)][X1]; lactam 1-C; configuration not given here),"parasite growth, % of DMSO control",[5]; [13],92.7%
same,"parasite growth, % of DMSO control",[5]; at 28.5 µM (top of the series),101%
same,"parasite growth remaining, % of DMSO control (lower = more inhibition)",[6]; [13],92.4%
same,"parasite growth remaining, % of DMSO control (lower = more inhibition)",[6]; at 28.5 µM (top of the series),100%
same,"parasite growth, % of control (lower = inhibition)",[7]; [13],121%
same,"parasite growth, % of control (lower = inhibition)",[7]; at 28.5 µM (top of the series),113%
same,"growth, % of control",[8]; [13],101%
same,"growth, % of control",[8]; at 28.5 µM (top of the series),86.8%
C#CCN(C)[C@H](C)Cc1ccccc1,max response,[2],-11.5% (inactive)
same,"parasite growth, % of DMSO control",[5]; [12],92.5%
same,"parasite growth remaining, % of DMSO control (lower = more inhibition)",[6]; [12],97.8%
same,"parasite growth, % of control (lower = inhibition)",[7]; [12],124%
same,"growth, % of control",[8]; [12],95.7%
COC[C@@H](NC(C)=O)C(=O)NCc1ccccc1,"parasite growth, % of DMSO control",[5]; [12],371%
same,"parasite growth remaining, % of DMSO control (lower = more inhibition)",[6]; [12],113%
same,"parasite growth, % of control (lower = inhibition)",[7]; [12],165%
same,"growth, % of control",[8]; [12],737%
CN(C)[C@@H]1C(=O)C(C(N)=O)=C(O)[C@@]2(O)C(=O)C3=C(O)c4c(O)cccc4[C@@](C)(O)[C@H]3C[C@@H]12,max response,[2],8.32% (inactive)
same,"parasite growth, % of DMSO control",[5]; [12],28.7%
same,"parasite growth remaining, % of DMSO control (lower = more inhibition)",[6]; [12],39.9%
same,"parasite growth, % of control (lower = inhibition)",[7]; [12],30.2%
same,"growth, % of control",[8]; [12],32.8%
O=C1CC[C@@]2(O)[C@H]3Cc4ccc(O)c5c4[C@@]2(CCN3CC2CC2)[C@H]1O5,max response,[2],19% (inactive)
same,"parasite growth, % of DMSO control",[5]; [12],94.1%
same,"parasite growth remaining, % of DMSO control (lower = more inhibition)",[6]; [12],113%
same,"parasite growth, % of control (lower = inhibition)",[7]; [12],64.4%
same,"growth, % of control",[8]; [12],83.3%
Cc1ccnc2c1NC(=O)c1cccnc1N2C1CC1,"parasite growth, % of DMSO control",[5]; [12],358%
same,"parasite growth remaining, % of DMSO control (lower = more inhibition)",[6]; [12],112%
same,"parasite growth, % of control (lower = inhibition)",[7]; [12],83.7%
same,"growth, % of control",[8]; [12],600%
CC(C)(N)Cc1ccc(Cl)cc1,max response,[2],12.2% (inactive)
O=C(OC1C[C@H]2CC[C@@H](C1)[N+]21CCCC1)C(O)(c1ccccc1)c1ccccc1 (stereo not given in full),"parasite growth, % of DMSO control",[5]; [12],32.2%
same,"parasite growth remaining, % of DMSO control (lower = more inhibition)",[6]; [12],48.3%
same,"parasite growth, % of control (lower = inhibition)",[7]; [12],30.4%
COc1cc([C@@H]2c3cc4c(cc3[C@H](O)[C@H]3COC(=O)[C@H]23)OCO4)cc(OC)c1OC,max response,[2],11.4% (inactive)
same,remaining parasite growth % (stronger effect = lower value),[9],68.4% and 104%
same,"activity, percent of control",[10],62.7% and 121%
same,"remaining proliferation (% of control), lower = more inhibition",[11],5.53% and 99%
same,"parasite growth, % of DMSO control",[5]; [12],11%
same,"parasite growth remaining, % of DMSO control (lower = more inhibition)",[6]; [12],89.6%
same,"growth, % of control",[8]; [12],6.71%
OC(Cn1cncn1)(Cn1cncn1)c1ccc(F)cc1F,"parasite growth, % of DMSO control",[5]; [12],95.6%
same,"parasite growth, % of control (lower = inhibition)",[7]; [12],88.1%
same,"growth, % of control",[8]; [12],103%
Clc1cccc(N2CCNCC2)c1,max response,[2],0.639% (inactive)
CO[C@]12CC[C@@]3(C[C@@H]1[C@](C)(O)C(C)(C)C)[C@@H]1Cc4ccc(O)c5c4[C@@]3(CCN1CC1CC1)[C@H]2O5,"parasite growth, % of DMSO control",[5]; [12],5.19% [at 57.2 µM]
same,"parasite growth remaining, % of DMSO control (lower = more inhibition)",[6]; [12],6.03% [at 57.2 µM]
same,"parasite growth, % of control (lower = inhibition)",[7]; [12],19.3% [at 57.2 µM]
same,"growth, % of control",[8]; [12],7.07% [at 57.2 µM]
Cc1ccc(-c2nc3ccc(C)cn3c2CC(=O)N(C)C)cc1,max response,[2],7.35% (inactive)
